Results on 91 compounds are retold here after PubChem BioAssay AID1259422 (The Scripps Research Institute Molecular Screening Center, 2018).

For orientation: inhibition means the relative decrease from the control value, in per cent.

“And” between values parts separate entries of the source, which are not always exact repeats. Identical values can stand only once. Out of some 640,000 compounds screened, about 9,300 (1.5%) were called active. The sample holds actives, similar compounds and a random draw of the others, so the mix is not that of the screen. Rule as the data show it: active = inhibition above about 32%; inactive = the rest.

The nature of the experiment: TEAD-YAP interaction inhibition, primary screen, TEAD-YAP interaction inhibitor project, luminescence, HEK-TIYL cells (AID 1259422).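 Also: 0% = median of test compound wells and 100% = reference inhibitor wells.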 The note with it: TEAD-Gal4/YAP UAS-luciferase luminescence, at 9.12 µM, active compounds read high.
Consider `Cc1ccsc1C(=O)NCC1CCC2(CCN(C(=O)c3ccc(F)cc3)CC2)O1` (stereo unspecified), for which the inhibition is -0.6% (inactive).

Regarding `Cc1ccc2nc3[nH]c4ccccc4c3nc2c1`, the inhibition was 35% (active). To `O=C(NCc1ccc(F)cc1)c1ccc2nc3[nH]c4ccccc4c3nc2c1` belongs 4.49% (inactive); to `Cn1nc(CC(=O)Nc2ccc(F)c(F)c2)c2ccccc2c1=O`, 46.9% (active).

As for `CCCCC(=O)NC(c1ccc(OC)c(OC)c1)c1ccc2cccnc2c1O` (stereo unspecified), the inhibition was 89.2% (active). For the compound `COc1cc(C(=O)Nc2cccc(-c3cn4ccc(C)cc4n3)c2)cc(OC)c1OC`, the inhibition is -17.7% (inactive). To `Cc1ccc2c(c1)NC(=O)C(CC(=O)NCCN(C)C1CCCCC1)O2` (stereo unspecified) belongs -13.3% (inactive); to `CCOc1ccc(C(NC(=O)c2cc(OC)c(OC)c(OC)c2)c2cc(Cl)c3cccnc3c2O)cc1` (stereo unspecified), 9.91% (inactive); to `O=C(O)C1CN(C(c2ccccc2)c2ccccc2)C1`, 3.68% (inactive). To `c1ccc(Nc2nc(Nc3ncccn3)nc3c2ncn3-c2ccccc2)cc1` belongs -25.3% (inactive); to `COc1cccc(NC(=S)NC(=O)CC(C)C)c1`, -50% (inactive); to `CCCCN(CCCC)C(=O)Nc1nc2ccccc2[nH]1`, 59.5% (active). To `COc1ccccc1NC(CNS(=O)(=O)c1ccc(Cl)cc1)c1ccccc1` (stereo unspecified) belongs -1.96% (inactive). Take `O=C(OCCN1C(=O)c2cccc3c(N4CCCCC4)ccc(c23)C1=O)c1cc(Cl)cc(Cl)c1`: the inhibition is -2.51% (inactive).

For `COc1ccc(OC)c(NC(=O)CN2CCC(n3c(C)nc4cc(F)ccc43)CC2)c1`, the inhibition is -30.9% (inactive). To `CCOc1ccc(C2C(C#N)=C(N)N(c3ccc(F)cc3)C3=C2C(=O)CCC3)cc1` (stereo unspecified) belongs -0.96% (inactive); to `Cc1cc(C)c(/C=C/c2cc(C(F)(F)F)[nH]c(=O)n2)cc1C`, -9.26% (inactive); to `CCOc1ccc(NC(=O)c2ccc(Br)c(S(=O)(=O)N3CCCC3)c2)cc1`, 35.5% (active). Consider `COc1ccc(OC)c(C(=O)c2coc3ccc(OC)cc23)c1`, for which the inhibition is 1.14% (inactive).

For the compound `CCOc1ccc2nc(NC(=O)C3CC3)sc2c1`, the inhibition was -49.8% (inactive).

Turning to `CCOc1cc(/C=C2/C(=N)N3N=C(CC)SC3=NC2=O)cc(Cl)c1OCCOc1ccccc1`, the inhibition is -11.5% (inactive). To `COC(=O)c1cc(C(=O)N2CC(C)CC(C)C2)cc([N+](=O)[O-])c1` (stereo unspecified) belongs 1.59% (inactive); to `CN1CCN(c2ncnc3c2cnn3-c2ccc(Cl)c(Cl)c2)CC1`, 32.8% (active). To `Cn1c(C2COc3ccccc3O2)nc2ccc(-c3cn[nH]c3)cc21` (stereo unspecified) belongs -90.1% (inactive). To `CC1=NN(c2ccccc2)C(=O)C1/C=C1\SC(=O)NC1=O` (stereo unspecified) belongs 13.7% (inactive); to `CCOc1cccc(-c2cc(C(=O)N/N=C/c3ccccc3O)[nH]n2)c1`, -2.87% (inactive); to `CC(=O)Oc1ccc(C(=O)N(C(=O)c2ccc(OC(C)=O)cc2)c2cc(C)ccn2)cc1`, 47.4% (active).

For the compound `O=C(NCc1cccnc1)C1CCCN(S(=O)(=O)c2ccc3[nH]c(=O)ccc3c2)C1` (stereo unspecified), the inhibition is 6.17% (inactive).

With `COc1ccc(C2=NOC(C(=O)NCc3ccco3)C2)cc1OC` (stereo unspecified), the inhibition is 46.8% (active). On to `CCn1c(SCC(=O)N2CCc3ccccc32)nnc1-c1ccccc1`, for which the inhibition is -0.23% (inactive).

With `O=[N+]([O-])c1ccc(S(=O)(=O)NCCSCc2ccco2)cc1`, the inhibition is 6.05% (inactive). To `COc1cc2nc(Nc3cccc(N(C)C)c3)nc(Nc3cc(OC)c(OC)c(OC)c3)c2cc1OC` belongs -1.74% (inactive); to `Cc1cc(C)nc(/N=C(/NC(=O)c2ccc(F)cc2)Nc2ccc(F)cc2F)n1`, 2.84% (inactive); to `COc1ccccc1NC(=O)C1=C(C)Nc2nc3ccccc3n2C1c1cccs1` (stereo unspecified), 46.5% (active).

On to `CCc1ccc(NC(=O)CSC2=C(C#N)C(c3ccco3)C(C(=O)Nc3ccc(Cl)cc3)=C(C)N2)cc1` (stereo unspecified), for which the inhibition is 26.3% (inactive). To `COC(=O)CNC(=O)CC1C(=O)NCCN1Cc1ccc(F)cc1` (stereo unspecified) belongs -2% (inactive); to `Oc1c(C(Nc2ccccn2)c2cccnc2)ccc2cccnc12` (stereo unspecified), 14.9% (inactive); to `CC(C)(C)NC(=O)c1cc2nc(-c3ccco3)cc(C(F)(F)F)n2n1`, -0.09% (inactive). To `CCN(CC)CCNC(=O)c1c(CSc2ccccc2)n(C)c2cc(Br)c(OC)cc12` belongs 6.43% (inactive). As to `O=C(Nc1ccccc1F)c1oc2cccnc2c1NC(=O)C1CC1`, the inhibition was 2.6% (inactive).

`C=CCn1c(NCCCN(C)C)cc(=O)n(C)c1=O`: the inhibition was 1.12% (inactive). For the compound `CCCNc1cc(CC)nc2c3c(C)cc(C)nc3nn12`, the inhibition was -5.94% (inactive).

Turning to `Cc1ccc(C(=O)Nc2nccs2)cc1C`, the inhibition is -7.57% (inactive). Turning to `Cc1nc(-c2ccc(NC(=O)c3cccs3)cc2)cs1`, the inhibition is 48.2% (active).

Take `COc1cc(C(=O)N/N=C/c2c(Cl)[nH]c(=O)n2-c2ccccc2)cc(OC)c1OC`: the inhibition is 72.6% (active). Consider `CC(=O)C(C(C)=O)c1cc(Nc2ccc(C)cc2)c2c3c(onc13)-c1ccccc1C2=O`, for which the inhibition was 3.02% (inactive). To `COCCNC(=O)c1sc2nc(C)nc(N3CCCCC3)c2c1C` belongs 8.3% (inactive). As to `COc1ccc(-n2ncc3c(Nc4ccc(F)c(Cl)c4)ncnc32)cc1`, the inhibition was 13.3% (inactive). To `O=C(NCc1ccccc1)C1CC12CCN(C(=O)Cc1ccsc1)CC2` (stereo unspecified) belongs -4.7% (inactive); to `Cc1c(Cl)cccc1NC(=O)c1sc2nc3c(cc2c1N)C(=O)CCC3`, 41.4% (active); to `Cc1c(C(=O)Nc2ccc3c(c2)Cc2ccccc2-3)oc2ccccc12`, -8.71% (inactive).

In the case of `CCN(CC)C(=O)CSc1nc2c(C)c(C)ccc2cc1C#N`, the inhibition is 8.08% (inactive). As for `COc1ccc([N+](=O)[O-])cc1NC(=O)c1cnc(N2CCN(c3ncccn3)CC2)c2ccccc12`, the inhibition was 36.3% (active). To `COCCOC(=O)C1=C(C)NC2=C(C(=O)CC(c3cccs3)C2)C1c1ccc(C)s1` (stereo unspecified) belongs 16% (inactive) and 7.86% (inactive); to `CC(C)n1cnc2c(NC3CC3)nc(-c3ccc(N4CCOCC4)nc3)nc21`, 1.84% (inactive). To `COc1ccc(/C=C2\C(=O)N(c3ccc(Cl)c(C(=O)O)c3)N=C2C)cc1Br` belongs 0.17% (inactive). To `O=C(CSc1nc2ccc(Br)cc2c2nc3ccccc3n12)NCc1ccccc1` belongs 0.74% (inactive); to `O=C(N/N=C\c1ccc([N+](=O)[O-])c(O)c1)c1ccc2c(c1)OCO2`, 42.6% (active); to `O=C(NCCCN1CCCC1=O)c1ccc2c(c1)N(Cc1ccccc1)C(=O)CS2=O` (stereo unspecified), -1.97% (inactive). Regarding `CCCCC(=O)NC1(C(F)(F)F)C(=O)N(C2CCCCC2)C(C)=C1C(=O)OCC` (stereo unspecified), the inhibition is 18.5% (inactive).

Take `O=C(Nc1c(C(=O)N2CCC(Cc3ccccc3)CC2)cnn1-c1ccccc1)c1ccco1`: the inhibition was -7.49% (inactive). To `O=C(Cc1cccc2ccccc12)Nc1ccccc1-c1nc2ccccc2s1` belongs 4.57% (inactive); to `Cc1ccc(-c2ncn(-c3ccc(Nc4nccc(-c5cc(C#N)cc(N6CCCC(O)C6)c5)n4)cc3)n2)cn1` (stereo unspecified), -6.62% (inactive); to `O=C(c1ccc(Nc2nccc(-c3ccc4c(=O)[nH]c(C5CC5)nc4c3)n2)cc1)N1CCCC1`, -6.26% (inactive). To `COc1ccccc1-c1cc(C(F)(F)F)nc(S(=O)(=O)CCCC(=O)Nc2sc(C(N)=O)c(C)c2C(=O)OC(C)C)n1` belongs -2.08% (inactive); to `CC(=O)Oc1cccc(C(=O)Nc2ccc(C)c(C)c2)c1`, 62.5% (active); to `COc1ccccc1N1CCN(c2ncnc3sc(C(=O)N4CCCCC4C)c(C)c23)CC1` (stereo unspecified), 6.82% (inactive). To `COc1ccc(-c2cnn3c(N4CCOCC4)ccnc23)c(OC)c1` belongs -6.8% (inactive).

In the case of `OCCNc1nc(N2CCCC2CO)nc2c1ncn2-c1ccsc1` (stereo unspecified), the inhibition is 14.6% (inactive). In the case of `O=C(N/N=C/c1cccc2ccccc12)C(=O)N/N=C/c1cccc2ccccc12`, the inhibition was 0.24% (inactive). In the case of `CCN(CC)CCCN(Cc1ccco1)C(=S)Nc1cc(C)c(Cl)cc1OC`, the inhibition is 3.59% (inactive). To `CC1CCc2c(sc(NC(=O)c3cc4ccccc4oc3=O)c2C#N)C1` (stereo unspecified) belongs 11.2% (inactive); to `CC1CCCC(NC(=O)C(C)n2c(=O)c3cccn3c3cccnc32)C1C` (stereo unspecified), 3.19% (inactive). To `S=c1[nH]c(-c2ccc(Cl)cc2)cn1-c1cccc(Cl)c1` belongs -6.64% (inactive). To `COc1cccc(C(=O)NC2(C(F)(F)F)NC(=O)N(c3ccccc3)C2=O)c1` (stereo unspecified) belongs 8.83% (inactive); to `COc1ccccc1/C=N/NC(=O)c1cc(-c2ccc(C)o2)[nH]n1`, 4.17% (inactive).

Regarding `NC(=O)c1ccc(-c2nccc(NC3CCN(Cc4ccccc4)CC3)n2)cc1`, the inhibition was -1.25% (inactive).

On to `Oc1ccc(Cl)cc1C1=Nc2ccccc2N=C(c2cccc(F)c2)C1`, for which the inhibition was -24.4% (inactive). To `COC(=O)c1c(C)[nH]c(C(=O)/C(C#N)=C/c2cccnc2)c1C` belongs -3.19% (inactive); to `CCOC(=O)C1=C(NC(=S)NC(=O)c2ccccc2)c2ccccc2CC1(CC)CC`, 51.5% (active).

In the case of `Cc1nc(Oc2cc3sc(C)nc3c3sccc23)c2c3c(sc2n1)CCCC3`, the inhibition is 4.62% (inactive). To `COC(=O)c1ccc(C(=O)NCC2CCC3(CCN(Cc4ccccn4)CC3)O2)cc1` (stereo unspecified) belongs 9.59% (inactive).

Turning to `CN(C(=O)c1cccs1)C(Cc1ccccc1)C1CCN(C(=O)C2CCOC2)CC1` (stereo unspecified), the inhibition is -13% (inactive). `CCC(C)NC(=O)C(C(F)(F)F)(C(F)(F)F)C(F)(F)F` (stereo unspecified): the inhibition was 4.25% (inactive).

As for `COc1ccc2nc(NC(=O)c3ccccc3OC)sc2c1`, the inhibition was 5.95% (inactive). For `COC(=O)c1ccccc1Nc1c(-c2ccc(C)c(C)c2)c(=O)c1=O`, the inhibition was 5.02% (inactive). To `Cc1ccc(-c2cc(C(=O)OCC(C)C)c3cccc(C)c3n2)cc1` belongs 3.59% (inactive); to `O=S(=O)(NCc1ccccc1)c1cccc(S(=O)(=O)NCc2ccccc2)c1`, 4.17% (inactive). To `Oc1ccc(-c2nc(-c3ccccc3Cl)no2)cc1` belongs 64.7% (active); to `Cc1cccnc1NC(=S)NC(=O)c1cc2ccccc2o1`, -26.1% (inactive); to `CCCn1c(SCC(=O)Nc2nc(C)cs2)nnc1-c1ccccn1`, 12.5% (inactive).
